Among the test systems are NCI-H23 lung; NCI-H226 lung; NCI-H322M lung; HOP-62 NSCLC; NCI-H460 lung; HOP-92 NSCLC; NCI-H522 lung; A549/ATCC NSCLC; 786-0 renal; COLO 205 colon.
Holding throughout (experiment): NCI-60 one-dose screen, 48 h (100 = growth as untreated, 0 = no growth, -100 = all killed)
Settings in all cases: 10 µM unless noted

Drawing on PubChem BioAssay (NCI), this text covers growth for 18 compounds.

Structures are written as SMILES. The panel holds about 83,000 compounds, 20% with a hit somewhere; the sample as a whole holds those more often.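 Compound tested at a single concentration for 48 hours in 96-well plates; a percent growth value below 10 was scored as active.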 Unmarked numbers belong to inactive results. The source made the active and inactive calls.

For `CC(C)=NNc1ccccn1`, the growth was 68% with NCI-H23 lung; 40.9% in the assay with NCI-H226 lung; 19.4% with NCI-H322M lung; 32.8% in the assay on HOP-62 NSCLC; 30% in the assay with NCI-H460 lung; 40.4% with HOP-92 NSCLC. For the same compound, the growth with NCI-H522 lung is 25.5%; with A549/ATCC NSCLC, 35.1%; in the assay on 786-0 renal, 61.7%; with COLO 205 colon, 3.92% (active).
With `COc1cc(-n2cc(-c3cc(O)c(C/C=C(\C)CCC=C(C)C)c(O)c3)nn2)cc2c1O[C@]1(C)CC[C@@H](O)C(C)(C)[C@H]1C2`, the growth is 26.2% in the assay on NCI-H23 lung; 52.7% with NCI-H226 lung; 35.4% in the assay on NCI-H322M lung; -15.1% (active) in the assay with HOP-62 NSCLC; -6.06% (active) in the assay with HOP-92 NSCLC; -26.6% (active) in the assay with NCI-H522 lung. Also, the growth in the assay on A549/ATCC NSCLC is 10.3%; in the assay with 786-0 renal, 6.92% (active); with COLO 205 colon, 12.5%.
Regarding `C#COc1cccc(Nc2ncnc3ncc(NC(=O)CCl)cc23)c1`, the growth in the assay with NCI-H23 lung was 32.9% [6.25 µM]; in the assay with NCI-H226 lung it was 43.8% [6.25 µM]; in the assay on NCI-H322M lung, 59.4% [6.25 µM]; in the assay on HOP-62 NSCLC, -2.06% [6.25 µM] (active); with HOP-92 NSCLC, 59.5% [6.25 µM]; in the assay with NCI-H522 lung, -79.2% [6.25 µM] (active). Further, the growth is 23% [6.25 µM] with A549/ATCC NSCLC, -69.6% [6.25 µM] (active) in the assay on 786-0 renal and -46.9% [6.25 µM] (active) with COLO 205 colon.
Turning to `Cn1c(-c2ccc(Br)cc2)c(O)c(=O)c2c(F)cccc21`, the growth in the assay on NCI-H23 lung was 48.4%; with NCI-H226 lung, 62.9%; in the assay with NCI-H322M lung, 53.5%; with HOP-62 NSCLC, 34%; in the assay on HOP-92 NSCLC, 137%; with NCI-H522 lung it was 54%. The growth in the assay on A549/ATCC NSCLC was 45.9%; in the assay with 786-0 renal, 42.7%; in the assay on COLO 205 colon, 7.68% (active).
As to `CCN(C(=O)N1CCN(c2cc3c(cc2F)c(=O)c(C(=O)O)cn3C2CC2)CC1)c1nc(-c2ccc(Cl)cc2)cs1`, the growth in the assay on NCI-H23 lung was 3.93% (active); in the assay on NCI-H226 lung it was 11.9%; with NCI-H322M lung, 11%; in the assay on HOP-62 NSCLC, 14.2%; with NCI-H460 lung it was 8.51% (active); in the assay with HOP-92 NSCLC, -19.2% (active). The growth was 1.67% (active) in the assay on NCI-H522 lung, 12.9% in the assay on A549/ATCC NSCLC, 12.7% in the assay with 786-0 renal and 0.749% (active) in the assay on COLO 205 colon.
Regarding `C1=CN2CC(c3ccccc3)=NNC2c2ccccc21` (stereo not drawn), the growth in the assay with NCI-H23 lung was 76.1%; in the assay with NCI-H226 lung, 63.3%; in the assay on NCI-H322M lung, 86.1%; with HOP-62 NSCLC, 72.4%; in the assay on HOP-92 NSCLC it was 76.7%; with NCI-H522 lung, 75.5%. The growth is 95.1% with A549/ATCC NSCLC, 99.3% in the assay on 786-0 renal and 113% in the assay with COLO 205 colon.
As for `O=C1N(Cc2ccccc2Cl)c2ccccc2C12NN=C(c1cccc(Cl)c1)S2` (stereo not drawn), the growth was -18.7% (active) with NCI-H23 lung; -58.4% (active) in the assay with NCI-H226 lung; -12.7% (active) in the assay on NCI-H322M lung; -22.6% (active) in the assay on HOP-62 NSCLC; -50.7% (active) in the assay on NCI-H460 lung; -68.3% (active) with HOP-92 NSCLC. For the same compound, the growth is 16.7% with NCI-H522 lung, -63.7% (active) with A549/ATCC NSCLC, -67.7% (active) in the assay on 786-0 renal and 66.8% with COLO 205 colon.
For `O=C(c1ccc(-c2nc(CSc3nc4ccccc4s3)no2)cc1)N1CCSCC1`, the growth in the assay with NCI-H23 lung is 52.9%; in the assay on NCI-H226 lung, 68.4%; with NCI-H322M lung it was 100%; in the assay with HOP-62 NSCLC, 75.9%; in the assay with HOP-92 NSCLC, 66.4%; with NCI-H522 lung it was 19.7%. Moreover, the growth is 52.1% with A549/ATCC NSCLC, 90.6% in the assay with 786-0 renal and 87.8% with COLO 205 colon.
Take `CC(=O)[C@@H]1CCC=C2CC[C@]3(C)[C@@H](CC[C@@H]4[C@@]5(C)CCCNC(C)(C)[C@@H]5CC[C@]43C)[C@H]21`: the growth in the assay with NCI-H23 lung is -58.8% (active); in the assay with NCI-H226 lung, 23.2%; in the assay with NCI-H322M lung, -42.3% (active); in the assay on HOP-62 NSCLC it was -63.5% (active); in the assay with HOP-92 NSCLC, -32.5% (active); with NCI-H522 lung it was -74.1% (active). For the same compound, the growth with A549/ATCC NSCLC is -78.1% (active); in the assay on 786-0 renal, -89.5% (active); with COLO 205 colon it was -81% (active).
With `N=C(N)c1ccc(-c2ccc(-c3cc(Cl)cc(Cl)c3)o2)o1`, the growth was -75.4% (active) in the assay on NCI-H23 lung; 43.9% in the assay with NCI-H226 lung; -77.4% (active) in the assay with NCI-H322M lung; -72.2% (active) with HOP-62 NSCLC; 50.5% with HOP-92 NSCLC; -70.4% (active) in the assay with NCI-H522 lung. The growth in the assay with A549/ATCC NSCLC was -71% (active); in the assay with 786-0 renal it was -61.9% (active); with COLO 205 colon it was -81.7% (active).
Consider `CCOC(=O)c1cc(C(=O)c2cc(OC)c(OC)c(OC)c2)n2ccc(-c3ccncc3)cc12`, for which the growth in the assay on NCI-H23 lung is 94.8%; with NCI-H226 lung, 95.9%; in the assay with NCI-H322M lung, 106%; in the assay on HOP-62 NSCLC, 90.1%; with NCI-H460 lung, 97.4%; in the assay with HOP-92 NSCLC it was 65.8%. Further, the growth in the assay on NCI-H522 lung was 68.7%; in the assay on A549/ATCC NSCLC, 80%; with 786-0 renal, 90.2%; in the assay on COLO 205 colon, 103%.
Regarding `O=CC1(C2(C=O)c3ccccc3-c3ccccc32)c2ccccc2-c2ccccc21`, the growth was -28.8% (active) in the assay with NCI-H23 lung; -47.2% (active) in the assay with NCI-H226 lung; -20.9% (active) with NCI-H322M lung; -76.3% (active) in the assay on HOP-62 NSCLC; -74.8% (active) with HOP-92 NSCLC; -84.5% (active) with NCI-H522 lung. For the same compound, the growth is -50.5% (active) in the assay with A549/ATCC NSCLC, -84.4% (active) in the assay on 786-0 renal and -56% (active) in the assay on COLO 205 colon.
With `Oc1ccc(CCn2c(O)c(/C=C3\CN=c4ccccc4=N3)sc2=S)cc1`, the growth in the assay with NCI-H23 lung is 59.1%; in the assay on NCI-H226 lung, 88.7%; in the assay with NCI-H322M lung, 78.7%; in the assay with HOP-62 NSCLC, 65.8%; with HOP-92 NSCLC it was -14.4% (active); in the assay on NCI-H522 lung, 18.5%. Besides, the growth was 82.1% with A549/ATCC NSCLC, 28.3% with 786-0 renal and 103% with COLO 205 colon.
Take `CCOC(=O)c1c(C)nc2c(c1N)CC(=O)N2Cc1cc(F)cc(Cl)c1`: the growth with NCI-H23 lung is 81.8%; in the assay with NCI-H226 lung, 89.1%; in the assay on NCI-H322M lung, 107%; in the assay with HOP-62 NSCLC, 89.7%; with NCI-H460 lung, 98.1%; in the assay with HOP-92 NSCLC, 78.1%. In addition, the growth in the assay with NCI-H522 lung is 66.8%; in the assay on A549/ATCC NSCLC, 82.8%; in the assay on 786-0 renal, 88.2%; with COLO 205 colon, 121%.
For the compound `O=C(NCCCN1CCOCC1)c1cccc(N2C(=O)/C(=C/c3ccc(F)cc3)SC2=S)c1`, the growth with NCI-H23 lung is 92.5%; in the assay on NCI-H226 lung, 90.4%; in the assay with NCI-H322M lung, 104%; with HOP-62 NSCLC, 100%; in the assay with HOP-92 NSCLC, 46.7%; in the assay on NCI-H522 lung it was 90.3%. The growth with A549/ATCC NSCLC is 103%; in the assay with 786-0 renal it was 97.2%; in the assay on COLO 205 colon, 111%.
On to `CN1CCN(c2ccc(NC(=O)c3cncnc3Nc3ccc(OCc4ccccn4)c(Cl)c3)cc2)CC1`, for which the growth in the assay with NCI-H23 lung is 70.1%; in the assay with NCI-H226 lung it was 70.2%; in the assay with NCI-H322M lung it was 62.2%; with HOP-62 NSCLC, 3.8% (active); in the assay with NCI-H460 lung, 27.8%; in the assay with HOP-92 NSCLC, 45.7%. The growth in the assay with NCI-H522 lung is 55.4%; in the assay with A549/ATCC NSCLC, 25.9%; in the assay with 786-0 renal, -82.4% (active); in the assay on COLO 205 colon, -3.55% (active).
Regarding `N#Cc1nc(-c2ccccc2)oc1S(=O)(=O)N1CCOCC1`, the growth was 89.9% with NCI-H23 lung; 102% in the assay on NCI-H226 lung; 100% in the assay on NCI-H322M lung; 97.9% with HOP-62 NSCLC; 108% with HOP-92 NSCLC; -55.5% (active) with NCI-H522 lung. Also, the growth with A549/ATCC NSCLC was 94.5%; in the assay with 786-0 renal, 88%; in the assay on COLO 205 colon it was 0.0605% (active).
As for `Brc1ccc(-n2cc(-c3nn[nH]n3)c(-c3cccs3)n2)cc1`, the growth in the assay with NCI-H23 lung is 92.9%; with NCI-H226 lung it was 80.2%; in the assay on NCI-H322M lung, 91.9%; in the assay with HOP-62 NSCLC, 91.3%; with HOP-92 NSCLC it was 88.2%; with NCI-H522 lung, 88%. In addition, the results for the growth with A549/ATCC NSCLC, with 786-0 renal and in the assay on COLO 205 colon were 89.1%, 96.6% and 117%, respectively.
